Common to all, as to experiment: qHTS profiling for inhibitors of Plasmodium falciparum proliferation (AID 504749); also: nearly all actives have a fitted effect of over 60% in size
Details in all cases: P. falciparum in erythrocytes, SYBR Green DNA, 72 h; series mostly up to 28.7 µM

One assay relates to DIV14. An outline of the steps:
(§1)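 SYBR Green fluorescence of parasite DNA, read after lysis and overnight dark incubation, measured growth over 72 h in erythrocyte culture at 0.3% parasitemia and 2.5% hematocrit. Data normalised to DMSO and 0.29 uM artemisinin, with plate-drift correction.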

Another assay has as its system DIV17. An outline of the steps:
as §1

For another assay, the system named is Dd2. The method in brief: as §1
The next assay deals with ECU. An outline of the steps: as §1
A further assay has as its system FAB9. An outline of the steps: as §1
The next assay relates to GB4. The method in brief: as §1
The next assay deals with HB3. An outline of the steps: as §1
The subject of another assay is JCK. The method in brief: as §1
The next assay concerns ICS. An outline of the steps: as §1
The next assay relates to DIV30. The method in brief:
as §1

The structures appear in SMILES notation. Records with an inconclusive call do not appear. Active and inactive are the calls of the source. Calls follow the shape of the dose curve; as a rule, active = well fitted inhibition curve with a large enough effect; inconclusive = small, poorly fitted or top-dose-only effect; inactive = flat fitted curve, though single readings scatter.
Potency is read from the fitted curve at half-maximal effect.

Consider `C[C@H]1C[C@H]2[C@@H]3CCC4=CC(=O)C=C[C@]4(C)[C@@]3(Cl)[C@@H](O)C[C@]2(C)[C@@]1(O)C(=O)CO`, for which the Potency entry in the assay with DIV14, in the assay on DIV17, in the assay on Dd2, with ECU, in the assay on FAB9 and with GB4 was “inactive” each time. In addition, the Potency result with HB3 and in the assay on JCK was “inactive” each time.

As to `CC(C)NC[C@@H](O)COc1cccc2ccccc12`, the Potency is 13.5 µM (active) in the assay with DIV14; 9.53 µM (active) in the assay with DIV17; 12.6 µM (active) with Dd2; 12 µM (active) in the assay with GB4; 7.08 µM (active) in the assay on ICS. Moreover, in the assay on FAB9, the Potency entry was “inactive”.

Take `COc1cc2c(cc1OC)C(=O)C(CC1CCN(Cc3ccccc3)CC1)C2` (stereo not drawn): the figures for the Potency in the assay with DIV14 and in the assay with Dd2 were 10.7 µM (active) and 8.91 µM (active), respectively. For the same molecule, the Potency entry in the assay on DIV30, in the assay on ECU, in the assay with FAB9, in the assay with HB3 and with JCK was “inactive” throughout.

Take `CCN(CC)CCOC(=O)C(c1ccccc1)C1CCCCC1` (stereo not drawn): the Potency with DIV14 is 5.36 µM (active); in the assay with Dd2, 11.2 µM (active). For the same molecule, the Potency entry in the assay on DIV30, with FAB9, in the assay with HB3 and in the assay with JCK was “inactive” throughout.

As for `CCOc1ccc2nc3cc(N)ccc3c(N)c2c1`, the Potency in the assay on DIV14 is 7.57 µM (active); in the assay with DIV17, 15.1 µM (active); with Dd2, 2.51 µM (active); in the assay on ECU it was 8.91 µM (active); in the assay with FAB9, 7.94 µM (active); with HB3, 8.91 µM (active). For the same molecule, the results for the Potency in the assay on ICS and in the assay on JCK were 4.47 µM (active) and 10 µM (active), respectively.

For the molecule `c1ccc(CNCCNCc2ccccc2)cc1`, the Potency is 3.79 µM (active) in the assay on DIV14, 6.01 µM (active) with DIV17, 11.2 µM (active) with Dd2 and 11.2 µM (active) in the assay on ECU. Besides, the Potency result in the assay with FAB9, with HB3 and in the assay with JCK was “inactive” in each case.

With `Nc1cc(Cl)c(NC2=NCCN2)c(Cl)c1`, the Potency entry in the assay with DIV17, with DIV30, in the assay with Dd2, in the assay with ECU, in the assay on FAB9 and in the assay with GB4 was “inactive” each time. The Potency result in the assay with HB3, in the assay with ICS and in the assay with JCK was “inactive” each time.

Regarding `CCOc1ccc(Cc2nccc3cc(OCC)c(OCC)cc23)cc1OCC`, the Potency result in the assay on DIV14, with DIV17, with Dd2, with ECU, in the assay with FAB9 and in the assay on ICS was “inactive” in each case. In addition, in the assay with JCK, the Potency is 10 µM (active).

For `O=C1OC(c2ccc(O)cc2)(c2ccc(O)cc2)c2ccccc21`, the Potency entry with DIV14, in the assay on DIV17, with Dd2, in the assay with FAB9, with GB4 and in the assay with HB3 was “inactive” in each case. In addition, the Potency result in the assay with ICS and in the assay on JCK was “inactive” throughout.

As to `COc1ccc(C2C(=O)c3ccccc3C2=O)cc1`, the Potency result in the assay with DIV17, in the assay with DIV30, in the assay with Dd2, with ECU, in the assay with FAB9 and in the assay on GB4 was “inactive” each time. For the same molecule, the Potency entry in the assay with HB3, in the assay on ICS and in the assay with JCK was “inactive” in each case.

With `CCCCCCCCCCOCC(O)CN` (stereo not drawn), the Potency in the assay on DIV14 was 10.7 µM (active); in the assay on Dd2, 12.6 µM (active); with GB4 it was 9.53 µM (active); in the assay with ICS, 11.2 µM (active). Further, the Potency entry in the assay on FAB9, in the assay on HB3 and in the assay on JCK was “inactive” each time.

As for `O=C(CCCN1CCC(O)(c2ccc(Br)cc2)CC1)c1ccc(F)cc1`, the Potency in the assay on DIV14 is 5.73 µM (active); with DIV17, 6.42 µM (active); in the assay with Dd2, 3.55 µM (active); in the assay on GB4, 5.73 µM (active); in the assay with ICS, 3.55 µM (active). Besides, the Potency result in the assay on ECU and with FAB9 was “inactive” throughout.

As for `CN(C)CC/C=C1\c2ccccc2Sc2ccc(Cl)cc21`, the Potency was 7.57 µM (active) with DIV14; 3.38 µM (active) in the assay on DIV17; 8.91 µM (active) with Dd2; 8.91 µM (active) in the assay with FAB9; 10 µM (active) in the assay with ICS.

`CC(C)N=C(N)/N=C(\N)Nc1ccc(Cl)cc1`: the Potency entry in the assay on DIV14 was “inactive”. Further, in the assay on Dd2, the Potency is 3.55 µM (active).

On to `CN1CCN(CCCN2c3ccccc3Sc3ccc(S(=O)(=O)N(C)C)cc32)CC1`, for which the Potency was 4.55 µM (active) with DIV14; 7.21 µM (active) with DIV30; 3.55 µM (active) in the assay on Dd2; 4.47 µM (active) in the assay with ECU; 1.41 µM (active) with ICS.

With `COC1=CC(=O)C[C@@H](C)[C@]12Oc1c(Cl)c(OC)cc(OC)c1C2=O`, the Potency entry in the assay on DIV17, in the assay on DIV30, in the assay on Dd2, in the assay with ECU, in the assay with FAB9 and in the assay on GB4 was “inactive” throughout. Further, the Potency result in the assay on HB3, in the assay on ICS and in the assay on JCK was “inactive” each time.

`CNCCC=C1c2ccccc2CCc2ccccc21`: the Potency in the assay on DIV14 is 2.13 µM (active); with DIV17, 3.79 µM (active); in the assay on Dd2 it was 8.91 µM (active); in the assay on GB4, 8.49 µM (active); in the assay on ICS, 11.2 µM (active). Also, the Potency entry in the assay with FAB9 and in the assay on HB3 was “inactive” throughout.

Consider `CCOC(=O)/C=C(C)/C=C/C=C(C)/C=C/c1c(C)cc(OC)c(C)c1C`, for which the Potency result in the assay on DIV14, with DIV30, in the assay with FAB9, in the assay with GB4 and in the assay with JCK was “inactive” each time.

Turning to `COc1cc(-c2ccc(=O)[nH]n2)ccc1OC(F)F`, the Potency result in the assay with DIV14, with Dd2, in the assay on ECU, in the assay with GB4, with HB3 and with ICS was “inactive” each time.

For the molecule `CCCN1CCCC[C@H]1C(=O)Nc1c(C)cccc1C`, the Potency result in the assay on DIV30, in the assay on ECU, with FAB9, in the assay with HB3, in the assay with ICS and in the assay on JCK was “inactive” throughout. The Potency with GB4 was 15.1 µM (active).

Regarding `CN(C)CCCOc1nn(Cc2ccccc2)c2ccccc12`, the Potency result in the assay on DIV30, in the assay on ECU, in the assay on FAB9, with HB3 and with ICS was “inactive” throughout.

As to `CCOC(=O)c1cccc(N)c1`, the Potency with DIV30 is 12 µM (active). Also, the Potency entry in the assay on Dd2, with ECU, in the assay with FAB9, in the assay on HB3, with ICS and in the assay with JCK was “inactive” each time.

As to `O=C(N/N=C/c1ccccc1O)c1ccncc1`, the Potency is 11.2 µM (active) in the assay on Dd2 and 3.55 µM (active) in the assay on ICS. In addition, the Potency result in the assay on FAB9 and in the assay on JCK was “inactive” each time.

As to `CC(=O)OCC(=O)[C@@]1(OC(C)=O)[C@@H](C)C[C@H]2[C@@H]3C[C@H](F)C4=CC(=O)C=C[C@]4(C)[C@@]3(F)[C@@H](O)C[C@@]21C`, the Potency result in the assay on DIV30, with Dd2, in the assay with ECU, in the assay with FAB9, with HB3 and in the assay with JCK was “inactive” each time. Besides, in the assay on ICS, the Potency is 11.2 µM (active).

For the origin of these results see PubChem BioAssay (NCATS).
